Measurements published in ChEMBL document CHEMBL3988442, “University of Dundee, Small-Polar-MMV Screening Library” (2021).
In all, about 53,000 compounds went through this assay and about 900 (1.7%) showed an effect of 50% or more. Only a selection was taken, and strong results are over-represented in it overall.

tested on: Mycobacterium tuberculosis; test: Cornell - Phenotypic assay to identify agents that inhibit growth of Mycobacterium tuberculosis; type: functional; parameters: scale not given: direction of the effect not stated beside the values; details: 10 mM as filed; unlikely as a test dose

Structure (SMILES) | Percent Effect
CC(C)Oc1cccc(C(O)CNC(=O)NCc2cccs2)c1 (stereo not drawn) | 7.446%
O=C(Cc1cccnc1)N1CCCC(n2cncn2)C1 (stereo not drawn) | -17.88%
CNC(=O)Nc1cnc2cc(Cl)ccc2c1O | -22.82%
CCCN(CC(=O)NC)C(=O)c1ccc(-c2nc(C)cs2)cc1 | 8.736%
c1cncc(-c2nc3c(c(NCC4(c5ccncc5)CC4)n2)CCC3)c1 | 21.3%
CCC[C@H]1CN(c2nc(CO)cs2)C[C@@H]1NC(=O)C1CCC1 | 52.87%
CC(C)CC(=O)N1CC[C@H]2C[C@H](c3nccs3)O[C@@H]2C1 | 29.2%
Cn1cc(NC(=O)N2CCC(NS(C)(=O)=O)CC2)ccc1=O | 73.41%
CN(C)Cc1cnn(-c2ccccc2C(=O)NCCC2CCCN2C)c1 (stereo not drawn) | 17.58%
O=C1CC(N2CCN(c3ccccc3O)CC2)C(=O)N1Cc1cccs1 (stereo not drawn) | 63.35%
O[C@@H]1CN(Cc2cc(Cl)cc3cccnc23)C[C@@H]1O | 5.63%
CN1CCC(NC(=O)Nc2ccc(Br)c(F)c2)C1=O (stereo not drawn) | 8.703%
O=C(O)C(F)(F)F.c1ccc(N2CCCC3(COCCN(c4nccs4)C3)C2)nc1 (stereo not drawn) | 51.66%
Cc1ccc(Cl)cc1N1CCN(CC(=O)NCc2ccco2)CC1 | 15.76%
COc1ccc(N2CCN(C(=O)Cn3nc(C)c(Cl)c3C)CC2)cc1 | 54.85%
CC(=O)N1CCN([C@@H]2CN(C(=O)c3ccccc3C)C[C@H]2O)CC1 | -3.259%
COCC(NC(=O)c1cnc(-c2ccncc2)nc1)c1ccnn1C (stereo not drawn) | 1.357%
CCC(C)NC(=O)c1snnc1-c1ccc(OC)cc1 (stereo not drawn) | 21.58%
Cn1ncc2c1CN(Cc1ccc(F)cc1)CC2COCC1CC1.O=C(O)C(F)(F)F.O=C(O)C(F)(F)F (stereo not drawn) | -21.09%
Cc1cccc(NS(=O)(=O)c2ccc(C#N)nc2)c1C#N | 105.8%
CO[C@H]1CCN(Cc2nccs2)C[C@@H]1Cc1ccccc1 | 32.3%
Cc1nc[nH]c1CN1CCCN(c2nc3ccccc3s2)CC1 | 3.174%
COCCNC(=O)c1cccnc1Sc1cc(OC)ccc1OC | -23.48%
CCC(C)NC(=O)NCc1cc2n(n1)CCCN(C1CCCCC1)C2 (stereo not drawn) | -10.73%
COc1ccc(NC(=O)Cn2nc(C)c(C)cc2=O)cc1Cl | 14.09%
CCC(C)NC(=O)Nc1cccc(OCCCC#N)c1 (stereo not drawn) | -0.4736%

Structure (SMILES) | Percent Effect
COc1cccc(CC(C)NC(=O)NCCNC(C)=O)c1 (stereo not drawn) | 11.1%
CCC(=O)Nc1ccc(F)c(S(=O)(=O)NC(C)(C)C)c1 | -2.357%
O=C(O)COc1ccccc1CN1CCCC1c1ccncn1 (stereo not drawn) | -19.71%
Fc1cccc2[nH]c(CN3CCn4c(nnc4C4CC4)C3)nc12 | -6.1%
Br.O=C(CN(C1=NCCCC1)c1ccccc1)c1ccccc1 | -16.62%
O=C(c1cc[nH]n1)N1CCc2c(nc(N3CCCCC3)[nH]c2=O)C1 | 11.2%
COc1cc(NCc2ccncc2)c(-c2nn[nH]n2)cc1OC | 96.19%
O=C(c1ccncn1)N1C[C@H]2CCC[C@@]2(COCC2CCOCC2)C1 | 2.154%
COCCNC(=O)CN1CCCC1c1c(C)nn(C)c1Cl (stereo not drawn) | -22.86%
CCC1CCCCCN1C(=O)c1cc(C#N)c(SC)[nH]c1=O (stereo not drawn) | -5.356%
Cn1cc(-c2c(C#N)c(N)nc3c2CCc2[nH]ccc2-3)cc1C#N | 1.934%
CN(C)c1ccc(C(=O)N2CCCC2c2cnn(C)c2)cn1 (stereo not drawn) | 5.002%
Cc1ccc(OCCCNC(=O)C2(C)CC(=O)N3C=CC=CC3=N2)cc1 (stereo not drawn) | 45.74%
COc1cccc2c3c(c(=O)[nH]c12)CCC(C)(C)O3 | 14.12%
Cc1cc(N2CCC(C(=O)O)(n3ccc(C(C)(C)C)n3)CC2)nc(N)n1 | 5.557%
CCc1ccc(NC(C(N)=O)c2ccc(F)cc2)cc1 (stereo not drawn) | 17.32%
CCN1CCN(C(=O)c2cc(-c3ccc(C)o3)n[nH]2)[C@H]2CS(=O)(=O)C[C@H]21 | -0.2092%
CCC(C(=O)NCCc1nc(C)cc(C(F)(F)F)n1)n1cccn1 (stereo not drawn) | -40.59%
O=C(C1CC1)N1CCC2(CC1)OCCO2 | -14.17%
CCOc1cccc2c1OCC(C(=O)NS(=O)(=O)c1ccc(Cl)cc1)=C2 | 104.6983%
COc1c(CNC2CCOc3ccccc32)c(C)nn1C (stereo not drawn) | 23.56%
CCn1cc(CNC(=O)C(C)C)cn1 | 7.058%
CCOCC(=O)Nc1cc(-c2cccc(F)c2F)n[nH]1 | 57.77%
COCCN1C(=O)CC(N2CCN(c3ccccc3)CC2)C1=O (stereo not drawn) | 12.26%
CCC(c1ccccc1)S(=O)(=O)CCO (stereo not drawn) | -20.37%
CC1c2ccc(F)cc2CCN1C(=O)c1[nH]c(=O)[nH]c(=O)c1N (stereo not drawn) | 102.4%

Structure (SMILES) | Percent Effect
O=C(NCc1ccc(Br)cc1F)C1(O)CCSCC1 | 15.88%
CCn1nc(C)c(CNC(=O)c2nnc3ccc(OC)cc3n2)c1C | -22.43%
Cc1ccc(CN2CCC3(C2)C(=O)N(CC(N)=O)c2ccccc23)s1 (stereo not drawn) | 3.211%
O=C(NCCNC(=O)c1scnc1Cl)c1cccs1 | -53.65%
O=C(c1cnc2ccc(F)cc2c1NCc1ccccn1)N1CCCC1 | 5.685%
COCc1nc(CNc2cccc(-c3csc(C)n3)c2)cs1 | 38.18%
CC(C)c1cc(C2CCCN2C(=O)CN2C(=O)OC(C)(C)C2=O)no1 (stereo not drawn) | 16.26%
COCCN1CC(C(=O)Nc2ccc3c(c2)CCC(=O)N3C)CC1=O (stereo not drawn) | -14.74%
Cc1cc2c(=O)n(CC(=O)N3CCn4cccc4C3C(C)C)cnc2s1 (stereo not drawn) | 56.81%
CNC(=O)CNC(=O)c1ccc(-c2scnc2C)nc1 | 51.37%
CC(=O)N1CCC(c2nccnc2Nc2ncc(C)s2)CC1 | 21.23%
O=C(c1cnn2c(-c3ccco3)ccnc12)N1CCCCCC1 | 38.47%
CN1CCOC(CNCC(=O)NCCc2ccc3c(c2)OCCO3)C1 (stereo not drawn) | -19.13%
CCC(=O)Nc1ccc2c(c1)C1(CCOCC1)CN2CCF.O=C(O)C(F)(F)F | 2.387%
COc1ccccc1CNc1ncc(-c2cc(C)no2)c(C(C)C)n1 | 6.538%
CN(Cc1cccnc1)[C@@H]1CN(Cc2ccccn2)[C@@H]2CCCO[C@H]12 | 51.65%
CC(C)(C)OC(=O)N1CCCc2ccc(NCc3ncc[nH]3)cc21 | -12.48%
COc1ccccc1CCN(C)C(C)c1nc(-c2cccnc2)no1 (stereo not drawn) | -40.91%
c1cc(-c2nc3c(c(NCCc4c[nH]cn4)n2)CCNCC3)ccn1 | -23.76%
O=C(Nc1ccnc(OC2CCOC2)c1)c1ccccc1Cl (stereo not drawn) | 61.48%
O=C(O)c1coc(COc2cccc(F)c2)n1 | 15.94%
COCCN1CCC(c2cncc(N(C)C)n2)CC1 | -17.24%
NC(=O)c1cnc(NC2CCN(c3ccccn3)CC2)c(Cl)c1 | 18.4%
Cc1cc(NC(=O)C(c2cccc(F)c2)N2CCOCC2)sn1 (stereo not drawn) | -15.26%
CCS(=O)(=O)N1CCc2c(nc(C3CCCN3)nc2NC)C1.Cl (stereo not drawn) | -16.35%
Cc1cc(-c2cnc(NC3CCCCC3)nc2-c2ccco2)on1 | 97.15%

Structure (SMILES) | Percent Effect
CCCc1nnc(N2CCN(c3ccccc3Cl)CC2)o1 | 51.83%
O=C(CNc1ccc(OC2CCOC2)cc1)NCc1ccc(F)cc1 (stereo not drawn) | 70.37%
Cc1cc(C)nc(N2CCC(c3cc(CCO)[nH]n3)C2)n1 (stereo not drawn) | 21.68%
N#Cc1ncn(CCS(=O)(=O)c2ccc(Cl)cc2)n1 | -29.79%
Cc1ccc(N2CCCC3(COCCN(c4nccs4)C3)C2)nn1.O=C(O)C(F)(F)F.O=C(O)C(F)(F)F (stereo not drawn) | 20.96%
Cc1nn(C)c(C)c1CNC1CCOc2ccccc21 (stereo not drawn) | 106.6%
CN(C)c1cc(C2CCCN(S(=O)(=O)C3CCCC3)C2)ccn1 (stereo not drawn) | 15.85%
COc1ccccc1CCC(=O)N1CCCC(OCc2cccnc2)C1 (stereo not drawn) | -21.64%
O=C(NCCc1ccccc1)NCCN1CCC(c2cccs2)CC1 | 45.08%
CC(C)c1cc(C(=O)N2CCN(c3ncc4c(n3)CCOC4)CC2)on1 | -0.8267%
CCN(C(=O)Cc1ccc(NCc2nccn2C)cc1)c1ccccc1 | 9.386%
CN1C[C@H](O)[C@]2(CCN(Cc3ccc(OC(F)(F)F)cc3)C2)S1(=O)=O | 30.47%
Cc1nc(CN2CCc3nc(NC(C)C)nc(C)c3C2)cs1 | 38.07%
Cn1cc(CC(=O)N2CCCC(c3cc(C(F)(F)F)[nH]n3)C2)cn1 (stereo not drawn) | -14.78%
Cc1cccc(CN2C[C@@H]3CN(C(=O)C4CCOC4)C[C@@H]3C2=O)c1 (stereo partly drawn) | 4.733%
COc1cccc(-c2nc(C)c(C(=O)N[C@@H](CCSC)C(=O)O)s2)c1 | 4.928%
O=S(=O)(N1CCCCC1)N1CCC(Oc2cnccn2)CC1 | 20.22%
O[C@@H]1CN(c2cnc3ccccc3n2)CC[C@H]1c1ccc2c(c1)OCO2 | 102.9%
Cl.Cl.Clc1cccc(C[C@@H]2NCCC[C@@H]2Nc2cccc(Cl)c2)c1 | 108.9%
CN(C)C(=O)C1CN(c2ccncn2)CCN(C2CCOCC2)C1 (stereo not drawn) | -28.59%
COc1ccc(C2Nc3cc(Cl)ccc3C3=NCCN32)cc1O (stereo not drawn) | 10.02%
CC(C)c1noc(C2CCN(C(=O)C3CCCO3)CC2)n1 (stereo not drawn) | 4.846%
c1cc(-c2c[nH]nc2C2CCCCC2)nc(N2CCCCCC2)n1 | 77.63%
CCSCCNc1cc(C)nc2c(C)c(C)nn12 | 75.01%
COc1cccc2ncn(C(C)Cn3cccn3)c(=O)c12 (stereo not drawn) | -18.84%
